Sampled rows, rich in hits. Any-hit rate of the full collection: about 8.6%.
Marburg entry: qHTS for Inhibitors of binding or entry into cells for Marburg Virus | Marburg virus pseudotype entry/binding inhibition, cell-based | AID 720532, 2013 | 18,000 compounds, 6.5% hits | Potency, µM (titrated, usually from 49.2 µM), usual class: inhibitors
Lassa entry: qHTS for Inhibitors of binding or entry into cells for Lassa Virus | Lassa virus pseudotyped entry inhibition, cell-based qHTS | Potency, µM (titrated, usually from 49.2 µM), usual class: inhibitors | 18,000 compounds, 4.1% hits
A number is an active result; n = inactive; u = inconclusive; x = no result given; ! = a repeat was not active; [ ] = dose if it differs, or a comment. The call rests on the fitted dose curve; tested in HEK293 cells.

SMILES	Marburg entry	Lassa entry
COC(=O)[C@@]1(C=C[C@@H](C)[C@H](OC)c2ccccc2Br)[C@@H]2OCCC[C@@H]21	n[8.59 µM]	n[8.59 µM]
CCOC(=O)C1OC1C(=O)NC(CC(C)C)C(=O)NCCC(C)C (centres undefined)	3.55µM	n
CCCCCCCCCc1ccc(OCCOCCO)cc1	u	11.2µM
CCCC[C@]12Cc3c(ccc4ccccc34)[C@H](O1)C1=C(O2)C(=O)c2ccccc2C1=O	n[8.59 µM]	n[8.59 µM]
CCC[C@H]1CN(c2ccc(OC)cc2)C(=O)[C@H]1CC(=O)Nc1ccccc1	n	x
CCN1C(=O)[C@@H]2[C@H]3[C@H](O)[C@H](O)CC(=NOC[C@@H](O)COCc4ccco4)[C@@H]3CC[C@H]2C1=O	n[8.59 µM]	n[8.59 µM]
O=C(Nc1ccc(C(=O)Nc2ccc(C(=O)Nc3ccc(S(=O)(=O)O)c4cc(S(=O)(=O)O)cc(S(=O)(=O)O)c34)cc2)cc1)Nc1ccc(C(=O)Nc2ccc(C(=O)Nc3ccc(S(=O)(=O)O)c4cc(S(=O)(=O)O)cc(S(=O)(=O)O)c34)cc2)cc1	4µM	n
C=C(C)C(O)C=Cc1ccc(C(F)(F)F)cc1 (centres undefined)	u	n[8.59 µM]
COC(=O)C1=C[C@H]([C@@H](C)[C@H](OC)c2ccccc2Br)[C@H]2[C@H]1c1ccccc1N2C	n[8.59 µM]	x
CNCCC=C1c2ccccc2C=Cc2ccccc21	5.01µM	u
COC(=O)[C@@H]1C2CC3c4[nH]c5cc(OC)ccc5c4CCN3CC2C[C@H](OC(=O)c2cc(OC)c(OC)c(OC)c2)C1OC (some centres undefined)	13µM	u
CCCCCC(=O)N1C[C@H](O)[C@@H](n2cc(C3CC3)nn2)C[C@H]1c1ccc(OC)cc1	n	n
CC(=O)C1=CN(CCc2c[nH]c3ccccc23)C(=O)NC1c1ccccc1 (centres undefined)	n[8.59 µM]	n[8.59 µM]
O=C1OC2(CCCCC2)CC2=C1[C@H]1O[C@](c3ccsc3)(Cc3ccccc31)O2	n[8.59 µM]	n[8.59 µM]
C=CCOC(=O)N[C@H](c1cccc(OC)c1)[C@H](C)C=CCC(=O)OC	n[8.59 µM]	x
CC(C)=CCCC(C)=CCN1C(=O)[C@]2(O[C@H](COc3ccccc3)CC3=CCCC32)c2c(Br)cccc21 (some centres undefined)	n[8.59 µM]	n[8.59 µM]
C[C@H]1COc2cc(F)ccc2S(=O)(=O)N1	u	n
O=C(C=NO)NCCCCNC(=O)C=NO	n[8.59 µM]	n[8.59 µM]
CCCCCCCCCCC[C@@H]1C[C@H]2C=CCO[P@@](=O)(O1)O2	n	x
COc1ccccc1-c1nc(NCc2cnc(C)cn2)c2ccccc2n1	n	n
COC(=O)C1=C[C@@]2(c3ccc(OC)cc3[C@@H](OC)[C@@H]2C)[C@@H]2C=C[C@@H]1C2	n[8.59 µM]	n[8.59 µM]
O=C(Nc1ccc(Cl)cc1)Nc1ccc(Cl)c(C(F)(F)F)c1	11.2µM	14.1µM
CCN(CC)CCCCN1c2ccccc2Oc2ccc(Cl)cc21	6.3µM	u
COC1=C[C@@H](C(=O)N[C@H]2CCCC[C@H]2NC(C)=O)[C@]2(C)Cc3ccccc3[C@H]2CC1=O	u	n[8.59 µM]
C=CC1(O)C(OC)=CC2C(=O)C1C(c1ccccc1)C2C (centres undefined)	n[8.59 µM]	x
SMILES	Marburg entry	Lassa entry
c1ccc2c(c1)OCC(C1=NCCN1)O2 (centres undefined)	14.1µM	u
CC(=O)[O][Hg][c]1ccccc1	u	0.5µM
COc1cccc(CO[C@H]2C=C[C@@H](c3ccccc3)O[C@H]2CBr)c1	n[8.59 µM]	n[8.59 µM]
COC(=O)c1ccc(CN2C(=O)[C@@]3(CC(C)=C[C@@H](COc4ccccc4)O3)c3ccccc32)cc1	n[8.59 µM]	n[8.59 µM]
CC(=CCO)CCO	n[8.59 µM]	n[8.59 µM]
CNC(=O)Oc1ccc2c(c1)[C@]1(C)CCN(C)[C@@H]1N2C	n	n
CS(=O)(=O)CCNCc1nc(-c2ccc3ncnc(Nc4ccc(OCc5cccc(F)c5)c(Cl)c4)c3c2)cs1	n	n
CCC(=O)Oc1ccc2c(c1)CC[C@@H]1[C@@H]2CC[C@]2(C)[C@@H](OC(=O)CC)CC[C@@H]12	n	n
CCC(=O)O[C@](Cc1ccccc1)(c1ccccc1)[C@H](C)CN(C)C	28.2µM	n
CO[C@@H]1[C@@H](O[C@@H]2O[C@H](C)[C@@H](O[C@H]3C[C@@](C)(O)[C@@H](O)[C@H](C)O3)[C@H](N(C)C)[C@H]2O)[C@@H](CC=O)C[C@@H](C)[C@@H](O[C@@H]2CC[C@H](N(C)C)[C@@H](C)O2)/C=C/C=C/C[C@@H](C)OC(=O)C[C@H]1OC(C)=O	3.2µM	u
O=C1OCCC=C1C(O)CCc1ccccc1 (centres undefined)	n[8.59 µM]	n[8.59 µM]
CCCCCCN1C[C@@H](n2cc(COC(=O)c3ccccc3)nn2)[C@H](O)C[C@H]1c1ccc(Cl)cc1	u	n
COc1ccccc1N1CCN(c2nc(CNC(=O)C3CC34CCCC4)nc3ccccc23)CC1 (centres undefined)	u	31.6µM
COC1=C[C@H](C(=O)NC2CCN(Cc3ccccc3)CC2)[C@H](C)[C@@H](c2ccccc2)CC1=O	n[8.59 µM]	n[8.59 µM]
Clc1ccc(C[n+]2cc(-c3ccccc3)n3c2CCCCC3)c(Cl)c1	8.91µM	u
O=C(OCc1cn([C@H]2C[C@H](c3ccc(Cl)cc3)N(C(=O)c3cccs3)C[C@H]2O)nn1)c1ccccc1	n	x
O=C(/C=C\c1ccc(O)c(O)c1)O[C@@H](Cc1ccc(O)c(O)c1)C(=O)O	u	n
CCCCCCCCCCCCCCOc1ccc(C(=O)O)o1	u	0.562µM
Cc1nnc2n1-c1sc(CCc3ccc(CC(C)C)cc3)cc1C(c1ccccc1Cl)=NC2C (centres undefined)	14µM	7.9µM
COc1ccc(C=CNC(=O)c2ccc(OC)cc2)cc1	n[8.59 µM]	n[8.59 µM]
COc1ccc(-c2nc3cc(C)ccc3cc2CN(C(=O)c2ccco2)C2CC2)cc1OC	n	n
CC(=O)OC[C@H]1O[C@@H](ON=C(C)CCC(=O)OC[C@H]2O[C@H](C#Cc3ccccc3)C=C[C@H]2Oc2ccc(C)cc2)[C@H](OC(C)=O)[C@@H](OC(C)=O)[C@H]1OC(C)=O	n[8.59 µM]	n[8.59 µM]
CC1(C)CC(=O)C2=C(C1)O[C@@]1(CCCCN3C(=O)c4ccccc4C3=O)Cc3c(ccc4ccccc34)[C@H]2O1	n[8.59 µM]	n[8.59 µM]
CCCC(C)(C)C(=O)Nc1ccc(Cl)cc1	n	n
CC[C@H](C(=O)[C@H](C)[C@H](O)[C@H](C)CCc1ccc(C)c(O)c1C(=O)O)[C@H]1O[C@](CC)([C@@H]2CC[C@@](O)(CC)[C@H](C)O2)C[C@H]1C	2.82µM	u
SMILES	Marburg entry	Lassa entry
CC1=C(C(=O)Nc2ccc3[nH]ncc3c2)C(c2ccc3ccccc3c2)CC(=O)N1 (centres undefined)	n	n
NC[C@@H](O)c1ccc(O)c(O)c1	u	n
NC(=Nc1ccccc1)NC(=O)c1nc(Cl)c(N)nc1N	u	n
O=C(Nc1n[nH]c2nnc(-c3cccnc3)cc12)C1CC1	u	n
O=C(C=Cc1ccccc1)Nc1cccc(C(=O)NCCCc2ccccc2)c1	n	n
CCS(=O)(=O)c1ccc(OC)c(Nc2ncc(-c3cccc(-c4ccccc4F)c3)o2)c1	n	x
COC(=O)C1=C(C)N(CC2CC2)C(=NCCc2cccnc2)NC1c1ccccc1 (centres undefined)	n[8.59 µM]	n[8.59 µM]

High-throughput results (PubChem)
